Results taken from PubChem BioAssay AID2314 (National Center for Advancing Translational Sciences (NCATS), 2010).
Hit rate of the full screen: of about 300,000 compounds, about 37,000 (12%) were called active. This is one part of a sample in which actives are shown more often than they occur. A number with no mark means an inactive call. No stated cut-off is given here; in the data, active means max response mostly above about 13% (no sharp cut-off); inactive means mostly below about 14%.

Experiment: Cycloheximide Counterscreen for Small Molecule Inhibitors of Shiga Toxin; further: read at 38.3 µM for the half of the compounds with a filed dose; 0% is about no effect
Details: cell reporter, cycloheximide protein synthesis inhibition counterscreen; stronger effect = higher value

Structure (SMILES) | max response
CCCc1nc(-c2cc3cc(C)ccc3[nH]c2=O)no1 | 2.4%
CCOC(=O)c1c(NC(=O)/C=C/c2ccco2)sc(C)c1C | -2.54%
COC(=O)Cc1[nH]n(-c2nc3ccccc3s2)c(=O)c1C(C)=Nc1ccc(OC)cc1 | 38.2% (active)
O=C(COc1ccccc1)Nc1ccc(C(=O)N2CCCC2)cc1 | 37.5%
COc1ccc(C(=O)C2CCCN(S(=O)(=O)c3cccc(C)c3)C2)c(C)c1 (stereo not drawn) | 1.12%
c1ccc(CN=C2Nc3ccccc3CS2)nc1 | 36.1% (active)
CN(C(=O)CN1C(=O)S/C(=C\c2ccccc2F)C1=O)C1CCS(=O)(=O)C1 (stereo not drawn) | 0.582%
COc1ccc2c(C(=O)c3ccc(C)cc3)n(CCC(N)=O)[n+]([O-])c2c1 | 7.82%
CCOc1ccc(NC(=O)CC(Cc2ccc(Cl)cc2)C(=O)O)cc1 (stereo not drawn) | -1.1%
CSc1ncccc1C(=O)N1CCCC(CCC(=O)NCc2ccccc2F)C1 (stereo not drawn) | -1.29%
Cc1ccc(OCC(=O)Nc2ccc(NC(=O)c3cccs3)cc2)c(C)c1 | -4.62%
CCCc1nc2ccccc2c(=O)n1/N=C/c1ccc(O)c(O)c1 | -1.03%
Cc1ccc(-c2nc(C#N)c(NCCCn3ccnc3)o2)cc1 | 16.7% (active)
Cc1cccc2c1-c1sc(C(=O)NCCCN3CCc4ccccc4C3)cc1CO2 | 1.19%
O=C(Cc1ccccc1)n1nc(-c2ccccc2)nc1NCc1ccco1 | 15.3% (active)
CC(C)C(=O)NCc1cc(-c2ccc(Cl)cc2)no1 | 8.48%
CCOc1cc(/C=C2\C(=N)N3N=C(C)SC3=NC2=O)ccc1OCCOc1ccccc1 | -1.53%
COc1ccc(N(C(=O)c2snc(C(N)=O)c2N)C(C(=O)NC2CCCC2)c2ccc(C)o2)c(OC)c1 (stereo not drawn) | -6.04%
Cc1cccc(NC(=O)c2cc(N3C(=O)CCC3=O)ccc2Cl)n1 | -1.19%
O=C(O)c1ccc(/C=N/NC(=O)c2ccc(Br)cc2)cc1 | -2.33%
Cc1ccc(S(=O)(=O)N(CC(O)CN2CCCCC2)c2cccc([N+](=O)[O-])c2)cc1 (stereo not drawn) | -3.71%
O=C(CSc1cccc[n+]1[O-])NCCCc1ccccc1 | 10.3%
CCOc1cc(NC(=O)CCl)c(OCC)cc1NC(C)=O | -3.13%
Cc1ccc(NC(=O)/C(=C\c2ccccc2)NC(=O)c2ccco2)cc1 | 0.86%

Structure (SMILES) | max response
COc1cc(Cl)c(C)cc1NC(=O)COC(=O)c1cc(SC)ccc1Cl | -1.86%
CCc1ccc(/C=C2\SC(N3CCOCC3)=NC2=O)cc1 | 17.2%
CCc1nc(SCC(=O)Nc2ccccc2OC)n[nH]1 | -2%
Cc1nn(CCCC(=O)NCc2ccccc2Cl)c(=O)c2nccn12 | -3.04%
O=C(COc1ccc(Cl)cc1)NCCC1=CCCCC1 | -4.36%
O=C(NC1CCCC1)C(c1ccc(N2CCOCC2)cc1)N(C(=O)c1ccco1)c1ccccc1F (stereo not drawn) | -1.28%
CCC(C)(C)C1CCC(=NNC(=O)c2ccc(Br)o2)CC1 (stereo not drawn) | 44.3% (active)
COc1ccccc1NC(=O)/C=C/C(N)=O | 9.83%
Cc1ccccc1-c1nnn(CC(=O)c2ccc(S(=O)(=O)N3CCCC3)cc2)n1 | 0.345%
N#Cc1c2c(c(N3CCN(CCO)CC3)n3c1nc1ccccc13)CCCC2 | -2.13%
Oc1ccc(/C=N/Nc2nc(-c3ccccc3F)nc3ccccc23)c(O)c1 | 15.1% (active)
NC(=O)C1=C[C@H](c2csc3ccccc23)C[C@H](OCc2ccc(CO)cc2)O1 | 20.4% (active)
Cc1cccc(-c2noc(-c3ccc(F)cc3)n2)c1 | 70.7% (active)
Cc1cc(NC(=O)COC(=O)COc2ccc(Cl)cc2C)c([N+](=O)[O-])cc1C | -1.12%
CN(C(=O)CCN1C(=O)/C(=C/c2ccccc2F)SC1=S)C1CCS(=O)(=O)C1 (stereo not drawn) | 4.42%
O=[N+]([O-])c1ccccc1NCc1ccccc1Cl | 0.768%
Brc1ccc(Nc2c3c(nc4ncnn24)CCC3)cc1 | -7.39%
Cc1cc2oc(=O)cc(CN(C)Cc3ccc(OC(F)F)cc3)c2cc1Cl | -1.16%
COc1ccc(OCc2cc(C(=O)NCC3(C)COC3)no2)c(Cl)c1 | 40.1% (active)
O=C(Cn1c(COc2ccccc2)nc2ccccc21)Nc1cc(Cl)c(Cl)cc1Cl | 6.88%
O=C(N/N=C/c1cccc([N+](=O)[O-])c1)C1CC(=O)N(c2ccc(Br)cc2)C1 (stereo not drawn) | 0.637%
COc1cc(NS(=O)(=O)c2ccc(NC(=S)NC(=O)c3ccc(Br)cc3)cc2)ncn1 | 0.589%
CCN(CC)c1ccc(/C=N/Nc2nc(C)cc(C)n2)c(O)c1 | 22.2% (active)
Cn1c(=O)c2c(nc(NCCc3ccccc3)n2Cc2ccccc2)n(C)c1=O | -1.53%

Structure (SMILES) | max response
CN(Cc1ccccc1)S(=O)(=O)c1nnc(NC(=O)c2ccccc2F)s1 | -3.23%
O=C(Nc1ccccc1C(=O)NCC1CCCO1)c1ccccc1F (stereo not drawn) | 14.1%
COc1ccc(OC)c(CCNC(=O)c2nn(C)c3c2CS(=O)(=O)c2ccccc2-3)c1 | -1.16%
COc1ccccc1-c1c(C)nn2c(C)c(C(C)=O)cnc12 | -2.56%
O=C(Nc1nc(-c2ccc(-c3ccccc3)cc2)cs1)c1cnccn1 | 35.3% (active)
S=C(Nc1ccc(Br)cc1Cl)NC1CCN(Cc2ccccc2)CC1 | -4.37%
CCOc1ccccc1N1CCN(C(=O)c2ccc3[nH]c(C)c(C)c3c2)CC1 | -2.02%
COc1ccc(-c2nc(CN3CCN(c4ncccn4)CC3)c(C)o2)cc1C | -2.33%
Nc1nc(SCc2cccc(Br)c2)n[nH]1 | 0.308%
COC(=O)c1ccc(S(=O)(=O)NCc2ccccc2)n1C | -1.21%
O=C1C2C3C=CC(C4CC34)C2C(=O)N1c1nccs1 (stereo not drawn) | -4.99%
CC(C)Cc1nnc(NC(=O)CN2C(=O)NC3(CCCCC3)C2=O)s1 | -1.99%
COc1ccc(N2C(=O)C(CC(=O)Nc3ccc(F)cc3)N(CCc3cccs3)C2=O)cc1 (stereo not drawn) | 8.62%
O=C(NCCCN1CCCCC1)C1CC(=O)N(CCc2ccccc2)C1 (stereo not drawn) | 3.29%
CCN(CC)CCN(C(=O)c1ccc(S(=O)(=O)N2CCOCC2)cc1)c1nc2cc3c(cc2s1)OCCO3 | 13.6% (active)
CC(CN1CCC(n2nccc2NC(=O)C2CCCC2)CC1)c1ccccc1 (stereo not drawn) | -1.46%
CC1CCC(N2CC(=O)N(Cc3ccc4c(c3)OCO4)C(c3ccc(F)cc3)C2=O)CC1 (stereo not drawn) | -2.2%
C#CCNC(=O)C1=C[C@@H](c2ccccc2)[C@H](CCCO)[C@@H](OCC)O1 | 0.207%
CCCc1cc(=O)[nH]c(SCC(=O)c2cc(C)n(CCC)c2C)n1 | 7.55%
O=C(CCSc1ccccc1)NCCSc1ccccn1 | -3.74%
O=C(c1cc(C(=O)N2CCN(c3ccc(F)cc3)CC2)cc([N+](=O)[O-])c1)N1CCN(c2ccc(F)cc2)CC1 | 1.24%
COc1ccc(S(=O)(=O)N2CCCCCC2)cc1C(=O)OCC(=O)Nc1cc(C)on1 | -1.32%
NC(=O)Cn1cc(/C=N\NS(=O)(=O)c2ccccc2)c2ccccc21 | -1.04%
COc1cccc(NC(=O)CN(C)C(=O)Cc2ccc(Cl)cc2Cl)c1 | -1.79%

Structure (SMILES) | max response
CC(C)CNS(=O)(=O)c1ccc(OCC(=O)Nc2ccc3c(c2)OCO3)c(Cl)c1 | 5.31%
Cc1cccc(-c2nnc(SCC(=O)O)n2Cc2ccccc2)c1 | -1.57%
CC(=O)Nc1cccc([N+](=O)[O-])c1 | 5.16%
CSc1ncc(C(=O)Nc2ccc(C)cc2C)c(C)n1 | 2.97%
O=C(COC(=O)CNC(=O)c1ccco1)Nc1ccc(F)cc1 | -3.97%
COc1cccc2sc(Nc3nc(C)c(C(C)=O)s3)nc12 | 16.2% (active)
COc1ccc(-c2cc3n(n2)CCc2nc4ccccc4n2-3)cc1 | 9.75% (active)
Cc1ccc(S(=O)(=O)N(C)CC(=O)OCC(=O)Nc2ccccc2)cc1 | 3.68%
COC(=O)CSc1nc2ccccc2c(=O)n1Cc1ccccc1 | 12.7%
Cc1ccn(CCC(=O)N2c3ccccc3CC2C)n1 (stereo not drawn) | -3.05%
COc1ccc(OC)c(-c2csc(-c3cccs3)n2)c1 | 30.2%
O=C(COc1ccc2ccc(=O)oc2c1)NCC(O)c1ccccc1 (stereo not drawn) | -10.7%
COc1ccc(Nc2nc(-c3cccnc3)nc3ccccc23)cn1 | -4.67%
Cc1nn(C(C)C(=O)NCCC2=CCCCC2)c(=O)c2nn(-c3ccccc3)c(C)c12 (stereo not drawn) | 12.2%
Cc1cccc2c1cnn2C(=O)CCC(=O)NC1CCCCC1 | 4.44%
Cc1ccc(NC(=O)OCCNC(=O)c2ccncc2)cc1 | 19.8% (active)
Cc1cc2oc(=O)cc(CN3CCN(S(=O)(=O)c4cccs4)CC3)c2cc1C(C)C | -2.14%
CN(C)CCCN(C(=O)COc1ccccc1)c1nc2c(Cl)cccc2s1 | -4.5%
COc1ccc(-c2nc3cnccn3c2NC(C)(C)CC(C)(C)C)cc1O | -1.64%
CCOC(=O)c1sc(C)c2c1NC(C)(c1cccc3ccccc13)NC2=O (stereo not drawn) | 0.788%
C=CCOc1ccccc1NC(=O)CN1C(=O)CNC1=O | 0.268%
